Data on 23 compounds can be found in PubChem BioAssay (NCATS).

Records with an inconclusive call do not appear. The source made the active and inactive calls. Calls follow the shape of the dose curve; as a rule, active = well fitted inhibition curve with a large enough effect; inconclusive = small, poorly fitted or top-dose-only effect; inactive = no such curve, though single readings can be large or run the other way.
% is scaled to controls: 0 for no effect and ±100 for the full control effect; potency is read from the fitted curve at half-maximal effect.

Rap guanine nucleotide exchange factor 4 (Homo sapiens), sequence (Q8WZA2 whole entry, looked up): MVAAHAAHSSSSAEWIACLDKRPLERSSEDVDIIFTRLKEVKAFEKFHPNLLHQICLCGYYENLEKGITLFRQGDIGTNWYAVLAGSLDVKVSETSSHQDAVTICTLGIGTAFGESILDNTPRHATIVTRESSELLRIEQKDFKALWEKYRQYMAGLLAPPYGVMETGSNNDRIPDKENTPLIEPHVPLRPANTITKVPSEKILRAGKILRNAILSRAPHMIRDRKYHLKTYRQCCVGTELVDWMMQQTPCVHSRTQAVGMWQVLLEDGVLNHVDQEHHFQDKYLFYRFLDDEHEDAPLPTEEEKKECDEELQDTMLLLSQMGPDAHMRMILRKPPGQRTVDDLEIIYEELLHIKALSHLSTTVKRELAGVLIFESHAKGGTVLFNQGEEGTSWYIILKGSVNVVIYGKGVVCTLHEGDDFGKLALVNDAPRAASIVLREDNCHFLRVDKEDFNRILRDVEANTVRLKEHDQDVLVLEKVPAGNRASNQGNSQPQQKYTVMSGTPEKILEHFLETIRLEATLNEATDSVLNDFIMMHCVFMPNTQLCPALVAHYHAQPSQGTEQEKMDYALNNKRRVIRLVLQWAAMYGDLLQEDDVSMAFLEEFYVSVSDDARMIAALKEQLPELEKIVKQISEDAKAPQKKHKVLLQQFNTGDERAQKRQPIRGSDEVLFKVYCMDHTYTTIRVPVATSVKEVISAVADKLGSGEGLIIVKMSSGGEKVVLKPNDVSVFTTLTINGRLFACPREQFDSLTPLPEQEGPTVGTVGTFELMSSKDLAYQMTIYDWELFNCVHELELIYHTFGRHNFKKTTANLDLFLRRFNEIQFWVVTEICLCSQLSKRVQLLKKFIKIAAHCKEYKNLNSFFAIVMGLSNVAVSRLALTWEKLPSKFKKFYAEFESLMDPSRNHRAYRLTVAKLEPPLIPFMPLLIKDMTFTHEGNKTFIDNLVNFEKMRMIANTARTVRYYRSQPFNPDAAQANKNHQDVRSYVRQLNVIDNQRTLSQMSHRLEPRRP

This assay concerns the target Rap guanine nucleotide exchange factor 4 (Homo sapiens) (UniProt Q8WZA2). As to the kind of experiment: Confirmatory qHTS for antagonist of cAMP-regulated guanine nucleotide exchange factor 4 (EPAC2) (AID 1645885). Also: nearly all actives have a fitted effect of over 25% in size. The settings on record: EPAC2 Rap1B-BODIPY-GDP exchange fluorescence, biochemical; series mostly up to 12.7 µM; activity change, negative = inhibition: at the top concentration. In general terms: Quantitative high-throughput screening tests each substance at several concentrations.
On to `COc1ccc(Cl)cc1NC(=O)CN(C)C(C)C(=O)NC(=O)NC1CCCCC1` (stereo not drawn), for which the “activity change, negative = inhibition” value is 28.4% [at 114 µM] (inactive). On the same count and under the same terms, the result for `COC(=O)c1c(C)c2c(C)cc3ccccn3c-2c1C(=O)OC` reads -0.811% (inactive). In the case of `CCOc1ccc(CCN2C(=O)C(=O)N([C@@H](CC(C)C)CN3CCC[C@@H]3CN3C(=O)C(=O)NC[C@@H]3Cc3ccccc3)C[C@@H]2CC(C)C)cc1`, the Potency is 95.3 nM (active).

As to `CCOC(=O)N1CCc2c(sc3c2c(=O)n(-c2ccc(F)cc2)c(=O)n3CC(=O)c2ccc(Cl)cc2)C1`, the “activity change, negative = inhibition” value was 32.1% (inactive).

On to `CCOC(=O)/C(C#N)=C/c1ccc(N2CCN(Cc3ccccc3)CC2)cc1`, for which the “activity change, negative = inhibition” value is -1.29% (inactive). On the same count and under the same terms, the result for `CCN(CC)c1ccc2cc(C(N)=O)c(=N)oc2c1` reads 2.22% (inactive).

As for `COc1ccc(N=Cc2c(O)ccc3ccccc23)cc1`, the “activity change, negative = inhibition” value is -19.5% (inactive).

`CCOC(=O)C1=C(C)N=c2s/c(=C\c3cccn3C)c(=O)n2C1c1cccc(OC)c1OC` (stereo not drawn): the “activity change, negative = inhibition” value is -11.2% (inactive). On the same count and under the same terms, the same measure for `C=CCN1C(=O)c2cccc3c(N4CCCCC4)ccc(c23)C1=O`: 198% [at 114 µM] (inactive); for `O=C(NN=Cc1c(O)ccc2ccccc12)c1ccncc1`: -7.6% (inactive). As for `COC(=O)CC(NC(=S)NC(=O)c1ccccc1)c1ccc(Br)cc1` (stereo not drawn), the compound was classed as inactive. Turning to `N=C1SC(c2ccccc2)C(=O)N1c1ncc(Cc2ccccc2Cl)s1` (stereo not drawn), the “activity change, negative = inhibition” value was 78.5% [at 114 µM] (inactive). As for `O=C(O)c1ccccc1NS(=O)(=O)c1ccc(NN=Cc2cccc(Cl)c2)c([N+](=O)[O-])c1`, the “activity change, negative = inhibition” value is -25.6% [at 114 µM] (inactive). `O=C(NCc1ccco1)c1ccc(Cn2c(=S)[nH]c3ccccc3c2=O)cc1`: the Potency was 953 nM (active). In the case of `O=C(COc1cccc(OC(F)F)c1)Nc1ccc(SC(F)F)cc1`, the “activity change, negative = inhibition” value was -24.8% (inactive).

For `O=C1CCC2CN3CCc4c([nH]c5ccccc45)C3CC2C1` (stereo not drawn), the “activity change, negative = inhibition” value was -22.4% (inactive).

Consider `Cc1ccc(S(=O)(=O)C2(C(=O)Nc3ccc(Br)cc3)CC2)cc1`, for which the “activity change, negative = inhibition” value was -22.3% (inactive).

In the case of `CCc1ccc(NC(=O)/C(C#N)=C/c2cc3ccc(C)cc3nc2N2CCOCC2)cc1`, the “activity change, negative = inhibition” value was -15.5% (inactive). Consider `COC(=O)c1cc2sc(Cl)cc2n1Cc1cc(C)ccc1C`, for which the “activity change, negative = inhibition” value was 19.3% (inactive). On to `CN1CCS/C1=C\C=C1/SC(=S)N(CC(=O)O)C1=O`, for which the “activity change, negative = inhibition” value was -9.84% [at 114 µM] (inactive).

As for `Cc1cccc(-n2c(N)c(-c3nc4ccccc4n3C)c3nc4ccccc4nc32)c1`, the “activity change, negative = inhibition” value is 1.24% (inactive). The same measure, in the same setting: the same measure for `COC(=O)c1ccccc1C(=O)c1cccc2ccccc12`: -47.7% [at 114 µM] (inactive); for `CC(OC(=O)/C(C#N)=C/c1ccc(N(C)C)cc1)C(=O)N(C)Cc1ccccc1` (stereo not drawn): -10.8% (inactive).
